Sampled rows, rich in hits. Any-hit rate of the full collection: about 3.5%.
FBW7 activator = human FBW7 E3 ligase activation, primary screen. Q969H0. AlphaScreen FBW7–phospho-cyclin E peptide binding, activator screen. normalized activity (activation), % at 26.1 µM. 0.13% of 650,000 active. AID 1259310; in the data active = normalized activity above about 1.9%;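 also: purified mutant Fbw7 with reduced substrate affinity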
MITF primary = inhibitors of human MITF | O75030 | AlphaScreen MITF homodimerization, bead proximity signal | inhibition, % at 2.6 µM | 0.91% of 650,000 active | AID 1259374; in the data active = inhibition above about 50%
Target sequence (O75030 whole entry, looked up): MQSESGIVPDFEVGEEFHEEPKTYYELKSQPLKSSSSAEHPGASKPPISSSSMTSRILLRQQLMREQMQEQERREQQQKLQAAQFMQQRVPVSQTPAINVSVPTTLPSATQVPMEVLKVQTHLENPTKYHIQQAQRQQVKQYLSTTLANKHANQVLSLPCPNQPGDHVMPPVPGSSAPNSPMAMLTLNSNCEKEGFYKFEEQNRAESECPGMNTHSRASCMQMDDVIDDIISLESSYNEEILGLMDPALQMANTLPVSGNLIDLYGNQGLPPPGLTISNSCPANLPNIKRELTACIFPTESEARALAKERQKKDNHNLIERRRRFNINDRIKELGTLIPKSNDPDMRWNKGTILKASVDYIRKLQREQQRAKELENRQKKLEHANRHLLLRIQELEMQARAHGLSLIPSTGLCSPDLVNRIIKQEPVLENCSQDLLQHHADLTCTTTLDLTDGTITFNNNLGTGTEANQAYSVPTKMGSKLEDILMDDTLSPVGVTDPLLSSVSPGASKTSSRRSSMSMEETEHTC
GPR151 ag = activators of human GPR151 | Q8TDV0 | PathHunter beta-arrestin GPR151 cells, luminescence | activation, % at 11.2 µM | 1% of 650,000 active; in the data active = activation above about 4.9%
TEAD-YAP inh = TEAD-YAP interaction inhibition; inhibition, % at 9.12 µM; HEK-TIYL cells, TEAD-Gal4/YAP UAS-luciferase luminescence; 1.4% of 640,000 active; in the data active = inhibition above about 32%
Numbers stand for hits; n = inactive; x = no result shown.

SMILES | FBW7 activator | MITF primary | GPR151 ag | TEAD-YAP inh
O=C(COc1ccccc1F)N1CCCCC1 | n | n | n | n
O=[N+]([O-])c1ccc(Sc2nnc(Cc3ccccc3)o2)nc1 | n | n | n | 57
Cc1ccc(S(=O)(=O)/N=C2/NC(=O)/C(=C/c3ccco3)S2)cc1 | n | n | n | n
O=C(N/N=C/c1ccc(O)cc1O)c1cc2ccccc2cc1O | n | n | n | 67
O=C(NCCN1CCN(Cc2ccc(Br)cc2)CC1)C(=O)Nc1ccc(Cl)cc1 | n | n | n | n
CC(=O)Nc1ccc(NC(=O)c2ccccc2)c(C)c1 | 12 | n | n | n
Cc1ccc2cnn(CC(=O)N3CCN(C)CC3)c2c1 | n | n | n | n
COc1cccc(N=C/C(C(=O)C(F)(F)F)=C(\O)c2cccs2)c1 | n | n | n | 82
Nc1ccc(-c2cnn3c(NCc4ccc5c(c4)OCO5)ccnc23)cc1 | 2.5 | n | n | n
Cc1ccc(-c2ncn(-c3ccc(Nc4nccc(-c5ccc(N)nc5)n4)cc3)n2)cn1 | 5.4 | n | n | 41
Cc1cccc(CS(=O)(=O)N2CC(c3nc(C4CC4)no3)C2)c1 | n | n | n | n
CC(=O)Nc1ccc(NC(=O)C2CCN(c3ccc(Nc4ccc5ncccc5c4)nn3)CC2)cc1 | n | n | n | n
Cc1csc(NC(=O)c2cc([N+](=O)[O-])ccc2Sc2nnnn2C)n1 | n | n | n | 38.9
CC(Oc1ccc(Cl)cc1Cl)C(=O)NNC(=O)COc1ccccc1 (stereo not drawn) | n | n | n | n
Cc1cc(C)cc(NC(=O)c2ccc3c(=O)n(-c4ccccc4)c(SCc4cccc(Cl)c4)nc3c2)c1 | n | n | n | n
CC/C(C)=N/NC(=O)c1n[nH]c2c1CCC2 | n | n | n | 43.0
Cc1cccc(Oc2nc3c(C)cccn3c(=O)c2/C=C(\C#N)C(=O)N2CCOCC2)c1 | n | n | n | 36
COc1cccc(OC)c1C(=O)Nc1ccc(-c2cn3c(C)csc3n2)cc1 | n | n | n | 38
CCCOC(=O)c1c(NC(=O)/C=C/C(=O)O)sc2c1CCCC2 | n | n | n | 37
Cc1ccc2nc(NC(=O)C3=COCCO3)sc2c1 | n | n | n | 66
CN(Cc1ccccc1)C(=O)COc1ccc2ccccc2c1 | n | n | n | n
COc1ccc(CN2CCCC(C(=O)NN)C2)c(OC)c1OC (stereo not drawn) | n | n | n | n
COc1ccc(C(=O)NC(CC(=O)O)c2ccc(F)cc2)cc1OC (stereo not drawn) | n | n | n | n
COc1ccc(C(=O)Nc2ccccc2C(=O)Nc2nc3ccccc3n2C)cc1 | n | n | n | 94.1
COc1ccc(/C(N)=N/OC(=O)COc2ccc(Br)cc2)cc1OC | n | n | n | n
SMILES | FBW7 activator | MITF primary | GPR151 ag | TEAD-YAP inh
CCCC1=C(C(=O)OCC)C(c2cccc([N+](=O)[O-])c2)n2ncnc2N1 (stereo not drawn) | n | n | n | 33
c1cc2c(cc1Nc1nc(N3CCCCC3)nc(N3CCCCC3)n1)OCO2 | 2.2 | n | n | n
CN(C)c1ccc(C2C(C#N)=C(N)N(c3ccccc3)C3=C2C(=O)CCC3)cc1 (stereo not drawn) | n | n | n | n
COc1cc(/C=C2/NC(=O)N(Cc3ccccc3F)C2=O)cc(Cl)c1OC | n | n | n | n
O=C(CNC1CCCC1)Nc1ccccc1N1CCCCCC1 | n | n | n | n
Cc1ccc(NCN2C(=O)c3ccc([N+](=O)[O-])cc3C2=O)cc1C | n | n | n | n
Cc1cc[n+]2cc(C)n(Cc3cccc(F)c3)c2c1 | n | n | n | 41
OC(CNc1cccc2ccccc12)Cn1c2ccc(Br)cc2c2cc(Br)ccc21 (stereo not drawn) | n | n | n | n
COc1cc2nc(Nc3nc4ccccc4n3C)nc(NC3CC3)c2cc1OC | 3.6 | n | n | n
O=C(CSc1ccc(-c2ccc(Cl)cc2)nn1)N1CCOCC1 | n | n | n | n
O=C(Cc1cc(=O)[nH][nH]1)N/N=C/c1ccccc1Br | n | n | n | n
O=C(NCCN1CCCC1)Nc1ccc(Cl)cc1 | n | n | n | n
O=C1c2cccc3cccc(c23)C(=O)N1CCN1CCCCC1 | n | n | n | 67.6
CCN(c1ccc(OC)cc1)c1c(-c2ccccc2)c(=O)c1=O | n | n | n | 48
Cc1[nH]c2ccc(-c3nnc(SCC(=O)N4CCCCC4C)o3)cc2c1C (stereo not drawn) | n | n | n | 50.7
CCCNc1nc(NCCCN2CCCC2=O)nc2c1ncn2-c1ccccc1 | n | n | n | 42
Cc1nc(NC(=O)C2CC2)sc1C(=O)NCc1ccccc1 | n | n | n | n
CC(=O)N(/C=C1\Sc2ccccc2C1=O)c1ccc(C)cc1 | n | n | n | 69.8
CN(C)CCNC(=O)c1cccc(-c2cnn3c(NCc4cccs4)ccnc23)c1 | n | n | n | 93
CCOc1cc(CNC(C)(C)CO)cc(Br)c1OC(C)C | n | n | n | n
COc1ccc(Cn2cnc3c(-c4ccco4)nc(Cl)nc32)cc1 | x | x | n | x
O=C(c1ccc2c(c1)N(Cc1ccccc1)C(=O)CS2)N1CCOCC1 | n | n | n | n
COc1cc(/C=N/Nc2ncnc(N)c2[N+](=O)[O-])ccc1O | n | n | n | 34
CCCOc1ccc2oc(=O)c3c(c2c1)CCCN3C(=O)CN1CCN(C)CC1 | n | n | n | n
CC(O)CCC(=O)N/N=C/c1ccc(Cl)cc1Cl (stereo not drawn) | n | n | n | n
SMILES | FBW7 activator | MITF primary | GPR151 ag | TEAD-YAP inh
COCc1cc(CN2CCOCC2)c(O)c2ncccc12 | n | 90 | n | n
Cn1nc(CC(=O)Nc2ccc(Br)cc2F)c2ccccc2c1=O | n | n | n | n
OCCCNc1ccc2ncc(-c3cccc4ccccc34)n2n1 | n | n | n | n
COc1ccc(NC(=O)c2cc(S(=O)(=O)N3CCN(c4ccccn4)CC3)ccc2F)cc1 | 1.9 | n | n | n
CC(C)n1cnc2c(NCc3nc4ccccc4[nH]3)nc(N3CCCC3CO)nc21 (stereo not drawn) | n | n | n | 72
O=C(Nc1ccc(NC(=O)C2CCCCC2)nc1)c1ccccc1F | n | n | n | n
COCCNC(=O)C(OC(=O)c1ccco1)C(C)C (stereo not drawn) | n | n | n | n
CC1(C)CC(=O)c2cc3c(N)c(C(=O)NC4CCCCC4)sc3nc2C1 | 2.4 | n | n | n
CCCCCOc1ccc(/C=C2/C(=O)ON=C2C)cc1 | n | n | n | n
Cc1nnc(SCC(=O)N2CCCCC2)n(N)c1=O | n | n | n | n
CCOc1ccc(-c2cn3ccsc3n2)cc1 | n | n | n | 43
c1ccc2[nH]c(CNc3ncnc4nc(N5CCN(Cc6ccc7c(c6)OCO7)CC5)[nH]c34)nc2c1 | n | n | n | 54
Cc1ccc(CNC(=O)CSC2=Nc3ccccc3C3=NC(C(C)C)C(=O)N23)cc1 (stereo not drawn) | n | n | n | n
CSCCC(NC(=O)c1ccccc1)C(=O)OCC(=O)NCc1ccccc1 (stereo not drawn) | n | n | n | n
